# The sample as a whole holds a higher share of hits than the screen did.
# Methyltransferases = Primary Screen for Target Class Profiling of Small Molecule Inhibitors of Methyltransferases; purified enzyme, MTase-Glo SAH luminescence; stronger effect = lower value; calls only at 40 µM; 25,000 tested, 3.9% active; call rule not given here
#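 Each enzyme was assayed with SAM and its substrate. SAH formation detected by MTase-Glo luminescence; single-point 40 uM screen[…].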
# MTase-Glo counter = detection enzyme interference, methyltransferase counter-screen; Potency, µM (highest dose often 57.3 µM), for the others: at the highest dose activity change, negative = inhibition, usual class: inhibitors; AID 1745851; shares compounds with Methyltransferases; 180 tested, 6% active; MTase-Glo coupled enzymes, SAH conversion luminescence, no MTase; active = well fitted inhibition curve with a large enough effect; also: potency is read from the fitted curve at half-maximal effect
# * marks the source's active call; other numbers are inactive results; i = inactive; + = active, no number; [ ] = remark or other dose. % is scaled to controls: 0 for no effect and ±100 for the full control effect.
SMILES,Methyltransferases,others
COc1ccc2c(c1)CC(NS(=O)(=O)c1cc(Cl)ccc1OC)CO2 (configuration not stated),i,
COCCNC(=O)c1cc(N2CCOCC2)cc2c1OCCN2C,i,
CC1(C(=O)NCc2ccc(F)cc2)Cn2cnc(C(=O)Nc3cc(F)ccc3F)c2C(=O)N1C1CC1 (configuration not stated),i,
CCC(C(=O)NCc1ccc(Cl)cc1)n1ccc2cc(S(=O)(=O)N3CCCCC3)ccc21 (configuration not stated),i,
CC(C)Cn1c(=O)c2ccc(C(=O)NC(C)C)cc2n2c(SCC(=O)Nc3ccccc3F)nnc12,i,
COc1ccc2c(c1)c(CN1C[C@@H](CO)[C@H](c3nc(C)no3)C1)cn2C,i,
CCC(C)NC(=O)c1ccc2c(=O)n(C)c3nnc(SCc4ccccc4F)n3c2c1 (configuration not stated),i,
CN1CC2(CCN(C(=O)c3cccn3C)CC2)CC(c2ccccc2)C1=O (configuration not stated),i,
Cn1c(=O)c2ccc(C(=O)NC3CCCCC3)cc2n2c(=O)n(Cc3cccc(Cl)c3)nc12,i,
COc1ccc(CC(=O)N2CCCC2C(=O)N2CCC(c3nc4ccncc4[nH]3)C2)cc1 (configuration not stated),i,
Cc1cc(N2CCN(Cc3nnc(C4CC(N)C4)n3C)CC2)cc(C)n1 (configuration not stated),i,
Cc1ccc(C2c3cccn3-c3sc4c(c3CN2C(=O)Nc2ccccc2)CCCC4)cc1 (configuration not stated),i,
Cc1ccc(N2C(=O)c3cc4sccc4n3CC2(C)C(=O)NC2CCCCC2)c(C)c1 (configuration not stated),i,
Cc1cnc(C2CC2)n1C1CCCN(Cc2ccccc2)C1 (configuration not stated),+,MTase-Glo counter=-4.9%
CCCn1c(C)cnc1CCNC(=O)CC1CCN(C(C)=O)CC1,i,
Cc1noc2c(NCCN3CCOCC3)cc(-c3ccsc3)nc12,i,
COCCNC(=O)C1(C)Cn2nc(-c3ccccc3)cc2C(=O)N1Cc1ccc(C)cc1 (configuration not stated),i,
Cc1cnc(-c2cccnc2)n1CC1CCN(S(=O)(=O)c2ccccc2)CC1,i,
CCCn1c(=O)c2ccc(Cl)cc2n2c(SCc3ccc(F)cc3)nnc12,i,
CC1(C)N=C(c2ccccc2)C(=O)N1CC(=O)N1CCN(c2ccccc2F)CC1,i,
CCN1CC(C(=O)N(C)Cc2ccc(Oc3ccccc3)cc2)CCC1=O (configuration not stated),i,
NS(=O)(=O)c1ccc(C(=O)NC(Cc2ccncc2)C2CC(O)C2)cc1 (configuration not stated),i,
CC1(C(=O)NC2CCCCCC2)Cn2c(ccc2-c2ccccc2)C(=O)N1CCC1=CCCCC1 (configuration not stated),i,
COc1cccn(CC(=O)N2CCN(c3ccccc3C#N)CC2)c1=O,i,
CC(C)CNC(=O)c1ccc2c(=O)n(C)c3nn(CC(=O)NCc4ccccc4Cl)c(=O)n3c2c1,i,
SMILES,Methyltransferases,others
Cn1cc(-c2cc3c(ccn3Cc3ccncc3)c(N3CCOCC3)n2)cn1,+,MTase-Glo counter=-3.4%[85.7 µM]
Cc1cnc(-c2cccnc2)n1C1CCCN(CC2CCCCC2)C1 (configuration not stated),i,
Cn1cc(-c2ccc3c(n2)CN(Cc2ccc(F)cc2)C(=O)CO3)cn1,i,
CCC1Oc2ccc(NS(=O)(=O)c3ccc(Cl)cc3)cc2CN(Cc2ccc(F)cc2)C1=O (configuration not stated),+,MTase-Glo counter=-7.6%
CCOC(=O)c1cc2n(n1)CC(C)(C(=O)NCc1ccccc1OC)N(c1ccc(OC)cc1)C2=O (configuration not stated),i,
CCCCOC(=O)COc1ccc2c(-c3ccccc3)cc(=O)oc2c1C,i,
CC1(C(=O)NC2CCCCCC2)Cn2c(cc3occc32)C(=O)N1CCc1ccc(Cl)cc1 (configuration not stated),i,
COc1ccc(-c2cc3n(n2)CC(C)(C(=O)NCc2ccccc2)N(Cc2ccccc2F)C3=O)cc1 (configuration not stated),i,
CC(=O)Nc1ccc(CN2CCC3(C2)C(=O)N(C)c2ccccc23)cc1 (configuration not stated),i,
CCC1CCCCN1CCCNC(=O)CCn1ccc2cc(S(=O)(=O)N3CCCCC3)ccc21 (configuration not stated),i,
COC(=O)[C@@H]1Cc2ncn(Cc3ccc(Cl)cc3)c2CN1CCCc1ccccc1,+,MTase-Glo counter=11.1µM*
Cc1ccccc1-c1[nH]nc2ncc(-c3c(C)noc3C)nc12,+,MTase-Glo counter=-4.1%[85.7 µM]
CCCCNC(=O)c1cccc(-c2cc(N3CCN(C)CC3)nc(N)n2)c1,+,MTase-Glo counter=-0.7%
CCc1cccc(N2C(=O)c3cc(-c4ccc(OC)cc4)nn3CC2(C)C(=O)NCc2ccccc2OC)c1 (configuration not stated),i,
Cn1cc(CN2CCCC(COc3ccccc3C(=O)N3CCCCC3)C2)c2ccccc21 (configuration not stated),+,MTase-Glo counter=-2.0%
CCCn1c(=O)c2ccc(Cl)cc2n2c(=O)n(CC(=O)Nc3ccc4c(c3)OCCO4)nc12,i,
CCc1nc(NC(=O)Cn2nc3c(cc2=O)CCCC3)sc1C,i,
CC(C)CCn1c(=O)c2ccc(C(=O)NC3CCCCC3)cc2n2c(=O)n(CC(N)=O)nc12,i,
CNC(=O)NCCc1ncc(C)n1C1CCCCCCC1,+,MTase-Glo counter=0.0%
CC(=O)Nc1ccc(CN2CC3(Cc4ccccc4NC3=O)C2)cc1,i,
O=C(Nc1ccc2c(c1)OCCO2)N1CC(c2nc(CCOCC3CC3)no2)C1,i,
O=C(CSc1nnc2n(Cc3ccccc3)c(=O)c3ccccc3n12)NCc1ccccc1,i,
CC(C)Cn1c(=O)c2ccccc2n2c(CCC(=O)N3CCN(C4CCCCC4)CC3)nnc12,i,
COc1ccc(CNC(=O)c2cc3n(n2)CC(C)(C(=O)NC2CCCC2)N(C)C3=O)cc1OC (configuration not stated),i,
Cc1cc2c(cc3n2CC(C)(C(=O)NC2CCCCC2)N(Cc2ccc(OC(C)C)cc2)C3=O)o1 (configuration not stated),i,
SMILES,Methyltransferases,others
COc1ccc2cc3n(c2c1)CC(C)(C(=O)NC1CCCCC1)N(c1ccc2c(c1)OCO2)C3=O (configuration not stated),i,
CCCn1cnc2c1CN(S(=O)(=O)c1ccc(F)cc1)[C@H](C(=O)OC)C2,i,
COc1cccc(CCC(=O)N2CCC3(CC2)N=C(c2ccccc2)NO3)c1,i,
NC(=O)CN1C(=O)[C@@H]2CN(C(=O)c3cccs3)CCN2C1=O,i,
COc1ccc(-c2nnn3c2nc(N2CCOCC2)c2ccccc23)cc1,i,
CCc1cccc(NC(=O)Cn2nc3n(CC(C)C)c(=O)c4ccc(C(=O)NC(C)C)cc4n3c2=O)c1,i,
COc1cccc([S+](=O)([O-])N2CCC3(C2)N=C(c2cccnc2)C(=O)N3)c1 (configuration not stated),+,MTase-Glo counter=-0.2%
CC(C)CCn1c(=O)c2ccccc2n2c(CCC(=O)NCc3ccc(Cl)cc3)nnc12,i,
O=C1CC(=O)Nc2cc(S(=O)(=O)Nc3ccc(Br)cc3F)ccc2N1,i,
CCNc1nccc(N2CCC(CC(=O)NCC(C)C)CC2)n1,+,MTase-Glo counter=-0.3%
CCCn1c(=O)c2ccccc2n2c(=O)n(Cc3ccc(Cl)cc3)nc12,i,
